Here are results for 73 compounds from the supplement of paper PMC8183993.

SMILES strings stand for the structures. Several values for one entry are separate records, joined by “and”; a condition that tells them apart may be missing. Identical values can stand only once. Counter-ions that a name gives are not always drawn. ± gives the standard deviation of the averaged measurements. Over roughly 3,200 compounds, “nuclei count (viability) relative to DMSO” has its median near 99; the lowest 2% begin near 16. This is one part of a sample in which the lowest values are shown more often than they occur.

For this experiment, the system named is U2OS. In words: nuclei count (viability) relative to DMSO (% of DMSO); higher = more viable cells. Conditions: 10 µM; 24 h. On the procedure:
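Primary image-based screen in U2OS cells: compounds at 10 uM for 24 h, then a 1 h o-propargyl-puromycin (OPP) pulse, click labelling, and high-throughput microscopy. Mean cytoplasmic OPP intensity and nuclei count were normalised to DMSO wells within each plate (DMSO = 100) and averaged over triplicate plates.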
Compound `O=C(c1cc(O)c(O)c(O)c1)c1ccc(O)c(O)c1O` [Exifone] came in with a nuclei count of 94.1.

`COc1ccccc1N1CCN(CCN(C(=O)C2CCCCC2)c2ccccn2)CC1` came in with a nuclei count of 101.

On to `Cn1nc(C(C)(C)C)cc1C(=O)N[C@@H](Cc1cccc(Cl)c1)C(=O)NCC#N` [Cathepsin Inhibitor 1], for which the nuclei count was found to be 107.

For `CC(C)c1cc(C(C)C)c(CC(=O)NS(=O)(=O)Oc2c(C(C)C)cccc2C(C)C)c(C(C)C)c1` [Avasimibe (CI-1011)], the nuclei count is 99.4.

As to `NC(N)=S` [Thiourea], the nuclei count worked out at 103.

For `Nc1nc(N)c2nc(-c3cccc(O)c3)cnc2n1`, the nuclei count was found to be 94.7 ± 4.5.

In the case of `c1ccc2sc(N3CCN(Cc4ccc5c(c4)OCO5)CC3)nc2c1` [2-[1-(4-Piperonyl)piperazinyl]benzothiazole], the nuclei count is 111.

In the case of `C[C@H](N[C@@H](CCc1ccccc1)C(=O)O)C(=O)N1CCC[C@H]1C(=O)O` [Enalaprilat dihydrate], the nuclei count amounted to 94.3.

`CC(C)c1nc(CN(C)C(=O)N[C@@H](CCN2CCOCC2)C(=O)N[C@H](CC[C@H](Cc2ccccc2)NC(=O)OCc2cncs2)Cc2ccccc2)cs1` [Cobicistat (GS-9350)] showed a nuclei count of 96.2.

`CC(C)C[C@H](NC(=O)[C@H](CCc1ccccc1)NC(=O)CN1CCOCC1)C(=O)N[C@@H](Cc1ccccc1)C(=O)N[C@@H](CC(C)C)C(=O)[C@@]1(C)CO1` [Carfilzomib (PR-171)] returned a nuclei count of 7.25.

In the case of `CC1OC2(CS1)CN1CCC2CC1` (stereo not drawn) [Cevimeline hydrochloride], the nuclei count came out at 101.

The compound `Cc1ccc(C(=O)c2cc(/C=C/C(=O)NO)n(C)c2)cc1` yielded a nuclei count of 92.7.

With `CN(Cc1ccccc1)C(=O)[C@H](Cc1ccc2ccccc2c1)NC(=O)[C@@H]1C[C@@H](O)CN1C(=O)c1cn(C)c2ccccc12`, the nuclei count came to 98.

Regarding `Cc1cc2c(cc1C1(c3ccc(C(=O)O)cn3)CC1)C(C)(C)CCC2(C)C`, the nuclei count was determined as 102.

The compound `CCc1cncnc1N1CCN(Cc2nc3ccc(C(F)(F)F)cc3[nH]2)CC1` yielded a nuclei count of 99.88 ± 0.89.

`Cc1nc2ccc(NC(=O)Nc3ccnc4cccnc34)cc2o1` gave a nuclei count of 99.6.

Turning to `NC(=O)Nc1sc(-c2ccc(F)cc2)cc1C(N)=O`, the nuclei count came to 47 ± 0.38.

Consider `Cc1c(C(=O)NC2CCCCC2)sc2nc3ccc(N)cc3n12`, for which the nuclei count stood at 99.5.

`NC(=O)Nc1cc(-c2cccc(F)c2)sc1C(=O)N[C@H]1CCCNC1` returned a nuclei count of 7.62.

In turn, `Cc1ccc2c(c1)C(=O)C1(O)CCN(c3ccccc3)C1=N2` (stereo not drawn) [(?)-Blebbistatin] showed a nuclei count of 96.3.

`CC(C(=O)Nc1cccc(/N=C/c2c(O)ccc3ccccc23)c1)c1ccccc1` (stereo not drawn) [Salermide] came in with a nuclei count of 101.

`Cc1cc(/C=C/c2ccc3cc(N(C)C)ccc3[n+]2C)c(C)n1-c1ccccc1` [Pyrvinium pamoate]: the nuclei count came to 6.32.

`CN1CCN(CCc2ccc(Cl)c(Cl)c2)CC1` [BD 1063 dihydrochloride] showed a nuclei count of 104.

In turn, `OC(c1ccccc1)C1CCN(CCc2ccccc2)CC1` (stereo not drawn) had a nuclei count of 99.4.

As to `NS(=O)(=O)c1cccc2c1c([N+](=O)[O-])cc1nc(O)c(O)nc12` [NBQX disodium salt], the nuclei count amounted to 109.

`NS(=O)(=O)c1cccc2c1c([N+](=O)[O-])cc1nc(O)c(O)nc12` showed a nuclei count of 98.7.

For the compound `COc1cc(N2CCC(N)CC2)ccc1Nc1ncc(Cl)c(-c2c[nH]c3ccccc23)n1`, the nuclei count came out at 7.03.

The compound `CCOc1cc(N2CCC(O)CC2)ccc1Nc1ncc2c(n1)N(C)c1ccccc1C(=O)N2C` had a nuclei count of 95.5.

As for `CNC(=O)c1ccccc1Nc1nc(Nc2ccc(N3CCOCC3)cc2OC)ncc1Cl`, the nuclei count came out at 38.9 ± 1.6.

In the case of `CN(C(=O)c1ccc(F)cc1C(F)(F)F)C1CCN(c2nnc(-c3ccnn3C)c3ccccc23)CC1`, the nuclei count is 101.

In turn, `C1=N/C2=N/c3ccc(OCCN4CCCC4)c(c3)COC/C=C/COCc3cccc(c3)C(=C1)N2` [Pacritinib (SB1518)] returned a nuclei count of 16.7.

As for `Cn1c(CNc2ccc(C(=N)N)cc2)nc2cc(C(=O)N(CCC(=O)O)c3ccccn3)ccc21` [BIBR 953 (Dabigatran etexilate, Pradaxa)], the nuclei count was 108.

`N=C(N)NC(=N)Nc1ccccc1` [1-Phenylbiguanide hydrochloride] displayed a nuclei count of 95.6.

The compound `Cn1cc(C2=C(c3cn(CCCSC(=N)N)c4ccccc34)C(=O)NC2=O)c2ccccc21` [Ro 31-8220 Mesylate] gave a nuclei count of 29.7.

Take `Cn1cc(C2=C(c3cn(CCCSC(=N)N)c4ccccc34)C(=O)NC2=O)c2ccccc21` [Ro 31-8220 mesylate]: the nuclei count came to 10.6.

Turning to `CN(C)CCCn1cc(C2=C(c3c[nH]c4ccccc34)C(=O)NC2=O)c2ccccc21`, the nuclei count was 55.6 and 47.3.

As to `Cn1cc(C2=C(c3ccc(Cl)cc3Cl)C(=O)NC2=O)c2ccccc21`, the nuclei count was 94.8 and 92.7.

`O=C(O)CCC/C=C\C[C@@H]1CO[C@H](C(F)(F)F)O[C@@H]1c1ccccc1O` registered a nuclei count of 102.

`O=C(O)CNC(=O)C(CS)Cc1ccccc1` (racemic) [DL-Thiorphan] had a nuclei count of 113.

For `CNC(C)C1CCC(N)C(OC2C(N)CC(N)C(OC3OCC(C)(O)C(NC)C3O)C2O)O1` (stereo not drawn) [Gentamycin sulfate (Gentacycol)], the nuclei count came out at 79.5.

For `CC(C)c1noc(N2CCC(COc3ccc(-c4ccc(S(C)(=O)=O)cc4)nc3)CC2)n1`, the nuclei count was 109.

With `C=C(NC(=O)C(=C)NC(=O)c1csc(C2=N[C@@H]3c4csc(n4)[C@H]4NC(=O)c5csc(n5)[C@H]([C@](C)(O)[C@@H](C)O)NC(=O)[C@H]5CSC(=N5)/C(=C/C)NC(=O)[C@H]([C@@H](C)O)NC(=O)c5csc(n5)[C@]3(CC2)NC(=O)[C@H](C)NC(=O)C(=C)NC(=O)[C@H](C)NC(=O)[C@H]([C@@H](C)CC)N[C@@H]2C=Cc3c([C@H](C)O)cc(nc3[C@H]2O)C(=O)O[C@@H]4C)n1)C(N)=O` [Thiostrepton], the nuclei count is 16.2.

Compound `CC(=O)OC[C@H]1O[C@@H]([S-])[C@H](OC(C)=O)[C@@H](OC(C)=O)[C@@H]1OC(C)=O.CCP(CC)CC.[Au+]` [Auranofin] had a nuclei count of 13.4.

In turn, `CCN(C(=O)CO)[C@H]1CN(/C(=N\C#N)Nc2cccc(OC(F)F)c2)N=C1c1ccc(Cl)c(Cl)c1` registered a nuclei count of 111.

`CN1CCN(c2nc(C3=C(c4c[nH]c5ccccc45)C(=O)NC3=O)c3ccccc3n2)CC1` [Sotrastaurin (AEB071)] came in with a nuclei count of 95.2 ± 3.4.

For `O=C(/C=C/c1ccc(O)cc1)CC(=O)/C=C/c1ccc(O)cc1` [bis-demethoxycurcumin], the nuclei count worked out at 93.2.

For `C=CC(=O)Nc1cccc(Nc2nc(Nc3ccc(NC4CN(CCF)C4)cc3OC)ncc2C(F)(F)F)c1`, the nuclei count was 20.7.

In turn, `CC(=O)NCC(=O)N1[C@@H]2CC[C@H]1c1ccc(Nc3ncc(C(F)(F)F)c(NC4CCC4)n3)cc12` had a nuclei count of 16.4.

`C=CC(=O)Nc1cccc(Nc2nc(Nc3ccc(N4CCN(C(C)=O)CC4)cc3OC)ncc2C(F)(F)F)c1`: the nuclei count is 57.6.

In turn, `COc1ccc(Br)cc1S(=O)(=O)NC(=O)/C=C/c1ccccc1Cc1ccc2ccccc2c1` returned a nuclei count of 104.

Compound `O=C1c2ccccc2-c2nc3nonc3nc21` had a nuclei count of 44.

In turn, `CCCCCCCc1ccc(CCc2cccc(O)c2C(=O)O)cc1` displayed a nuclei count of 7.35.

Compound `CCCCCCCCc1ccc(-c2ccc(C(=O)O)cc2)cc1` returned a nuclei count of 108.

`CCCCCCCCc1ccc(CCC(N)(CO)CO)cc1` [Fingolimod (FTY720)] came in with a nuclei count of 18.9 ± 0.71.

In turn, `CC(C)=CCC/C(C)=C/CC/C(C)=C/CSCC(=O)O` [Farnesylthioacetic acid] displayed a nuclei count of 97.9.

As to `C1COC(NC(C2CC2)C2CC2)=N1` [Rilmenidine], the nuclei count turned out to be 93.6.

The compound `C1COC(NC(C2CC2)C2CC2)=N1` [Rilmenidine hemifumarate] returned a nuclei count of 103.

For `CC(C)(C)c1ccc(S(=O)(=O)/C=C/C#N)cc1`, the nuclei count was 43.7.

In turn, `COc1cc([C@@H]2c3cc4c(cc3[C@@H](O[C@@H]3O[C@@H]5CO[C@@H](c6cccs6)O[C@H]5[C@H](O)[C@H]3O)[C@H]3COC(=O)[C@H]23)OCO4)cc(OC)c1O` [Teniposide (Vumon)] returned a nuclei count of 15.5.

Compound `COc1cc([C@@H]2c3cc4c(cc3[C@@H](O[C@@H]3O[C@@H]5CO[C@@H](C)O[C@H]5[C@H](O)[C@H]3O)[C@H]3COC(=O)[C@H]23)OCO4)cc(OC)c1O` [Etoposide (VP-16)] registered a nuclei count of 50.9.

`COc1cc([C@@H]2c3cc4c(cc3[C@@H](O[C@@H]3O[C@@H]5CO[C@@H](C)O[C@H]5[C@H](O)[C@H]3O)[C@H]3COC(=O)[C@H]23)OCO4)cc(OC)c1O` [Etoposide] came in with a nuclei count of 44.3 ± 2.

For `CC[C@H](CO)Nc1nc(Nc2cccc(-c3ccccn3)c2)c2ncn(C(C)C)c2n1` [(R)-DRF053 dihydrochloride], the nuclei count came out at 76.2.

`CC(Oc1ccc(O)cc1)(P(=O)(O)O)P(=O)(O)O` gave a nuclei count of 105 ± 0.12.

Compound `CO[C@@H]1[C@H](O)[C@@H](CO)O[C@H]1n1cnc2c(NC3CCCCC3)ncnc21` registered a nuclei count of 102.

Take `COCC[n+]1c2c(n(Cc3cnccn3)c1C)C(=O)c1ccccc1C2=O`: the nuclei count was 14.1.

For the compound `CC(=O)NNC(=O)N1Cc2ccccc2Oc2ccc(Cl)cc21`, the nuclei count was 94.3.

Regarding `OCc1ccc(O[C@@H]2O[C@H](CO)[C@@H](O)[C@H](O)[C@H]2O)cc1` [Gastrodin (Gastrodine)], the nuclei count amounted to 94.5.

As for `CSc1cccc(Nc2ncc3cc(-c4c(Cl)cccc4Cl)c(=O)n(C)c3n2)c1`, the nuclei count is 72.2.

Compound `CCN(CC)CCOc1ccc(Cc2ccccc2)cc1` [DPPE fumarate] returned a nuclei count of 101.

For `CCN(CC)CCOc1ccc(Nc2ncc3cc(-c4c(Cl)cccc4Cl)c(=O)n(C)c3n2)cc1`, the nuclei count turned out to be 7.54.

`Cc1ccc(CC2(O)CCN(CCOc3ccc(O)cc3)CC2)cc1`: the nuclei count stood at 87.3.

`COc1ccc(CCC(=O)c2c(O)cc(O[C@@H]3O[C@H](CO)[C@@H](O)[C@H](O)[C@H]3O[C@@H]3O[C@@H](C)[C@H](O)[C@@H](O)[C@H]3O)cc2O)cc1O` [Neohesperidin dihydrochalcone (Nhdc)] registered a nuclei count of 98.7.

In turn, `COC(=O)[C@]12CCC(C)(C)C[C@H]1[C@H]1C(=O)C=C3[C@@]4(C)C=C(C#N)C(=O)C(C)(C)[C@@H]4CC[C@@]3(C)[C@]1(C)CC2` [Bardoxolone Methyl] gave a nuclei count of 4.35.
